According to PubChem BioAssay (NCI):
About 83,000 compounds went through this panel and 20% of them were active in at least one assay; those are over-represented in the sample as a whole.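 Percent growth is the endpoint: 0 to 100 indicates growth inhibition (40 means 60% inhibition), 0 means no net growth, and negative values indicate cell death.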 Activity calls are given as the source filed them. The calls were made as follows: active = growth percent below 10; inactive = the rest.

What was measured:
Experiment in all cases: NCI-60 one-dose screen, 48 h (100 = growth as untreated, 0 = no growth, -100 = all killed)
Details in all cases: 10 µM unless noted
T-47D breast = tested on: T-47D breast
BT-549 breast = tested on: BT-549 breast
MDA-MB-435 melanoma = tested on: MDA-MB-435 melanoma
SW-620 colon = tested on: SW-620 colon
MCF7 breast = tested on: MCF7 breast
HCT-116 colon = tested on: HCT-116 colon
HCC-2998 colon = tested on: HCC-2998 colon
KM12 colon = tested on: KM12 colon

Measured: growth

O=C(Nc1ccc(Cl)c(Cl)c1)NS(=O)(=O)c1cnccc1Oc1ccc(F)cc1
inactive: BT-549 breast 93.7% | MDA-MB-435 melanoma 86.8% | SW-620 colon 65.3% | MCF7 breast 58.6% | HCT-116 colon 41.3% | HCC-2998 colon 76.7% | KM12 colon 48.7%
active: T-47D breast -0.777%

CCCCCCCCCCCCNC(=O)[C@H]1CSC(c2cc3ccccc3s2)N1 (stereo partly specified)
inactive: T-47D breast 52.5% | MCF7 breast 42.4% | HCC-2998 colon 61.4%
active: BT-549 breast -60.1% | MDA-MB-435 melanoma -94.6% | SW-620 colon 3.61% | HCT-116 colon -80% | KM12 colon -50.7%

CC(C)C1=CC2=C(C=O)C[C@@H]3[C@](C)(CCC[C@@]3(C)C(=O)OCC#CCN3CCCC3)[C@H]2CC1
inactive: T-47D breast 54.7% | BT-549 breast 63.9% | MDA-MB-435 melanoma 92.8% | SW-620 colon 88% | MCF7 breast 85.7% | HCT-116 colon 50.3% | HCC-2998 colon 93.9% | KM12 colon 75.1%

COc1ccc(/C=N\NC(=O)CN2CCN(c3cc4c(cc3F)c(=O)c(C(=O)N/N=C/c3ccc(OC)c(OC)c3)cn4C3CC3)CC2)cc1OC
active: T-47D breast 3.79% | BT-549 breast -11.1% | MDA-MB-435 melanoma -49.7% | SW-620 colon 4.64% | MCF7 breast -4.9% | HCC-2998 colon -10.8% | KM12 colon 7.04%
inactive: HCT-116 colon 13.3%

Cc1c(C(N)=O)sc2c1c(=O)n(Cc1ccccc1)c1nnc(Nc3ccccc3)n21
inactive: T-47D breast 89% | BT-549 breast 123% | MDA-MB-435 melanoma 103% | SW-620 colon 108% | MCF7 breast 100% | HCT-116 colon 94.2% | HCC-2998 colon 110% | KM12 colon 93.6%

COc1cc2c(cc1O)CCN1C[C@@H](CC(C)C)[C@@H](O)C[C@@H]21
inactive: T-47D breast 91.1% | BT-549 breast 108% | MDA-MB-435 melanoma 103% | SW-620 colon 102% | MCF7 breast 102% | HCT-116 colon 101% | HCC-2998 colon 102% | KM12 colon 109%

Cc1c(C(=N)C(C#N)C#N)c(=N)oc2c1ccc1ccccc12
inactive: T-47D breast 71.9% | BT-549 breast 73.9% | MDA-MB-435 melanoma 83.6% | SW-620 colon 92.2% | MCF7 breast 57.9% | HCT-116 colon 79.6% | HCC-2998 colon 80.3% | KM12 colon 101%

O=[N+]([O-])c1ccc(OCCCOc2ccccc2)cc1
inactive: T-47D breast 110% | BT-549 breast 93.1% | MDA-MB-435 melanoma 99% | SW-620 colon 107% | MCF7 breast 93% | HCT-116 colon 97.4% | HCC-2998 colon 101% | KM12 colon 101%

O=C([O][Sn]([O]C(=O)c1ccccn1)([c]1ccccc1)[c]1ccccc1)c1ccccn1
active: T-47D breast -14.9% | SW-620 colon 0.566%
inactive: BT-549 breast 98.5% | MDA-MB-435 melanoma 80.6% | MCF7 breast 31.8% | HCT-116 colon 30.7% | HCC-2998 colon 88.3% | KM12 colon 97.4%

CCOC(=O)c1c(NS(=O)(=O)c2ccc(C)cc2)sc2c1CCC1(C2)OCCO1
inactive: T-47D breast 81.3% | BT-549 breast 93.8% | MDA-MB-435 melanoma 101% | SW-620 colon 90.7% | MCF7 breast 93.2% | HCT-116 colon 95.9% | HCC-2998 colon 92% | KM12 colon 88.8%

N=C(N)c1ccc(-c2cc(Cl)cc(Cl)c2)cn1
inactive: T-47D breast 83.7% | BT-549 breast 94.5% | MDA-MB-435 melanoma 56.7% | SW-620 colon 82.6% | MCF7 breast 75.9% | HCT-116 colon 92% | HCC-2998 colon 67.5% | KM12 colon 89.8%

CCOc1cc2c(Cl)ncnc2c(OCC)c1OCC
active: HCC-2998 colon -45.3%
inactive: T-47D breast 76.3% | BT-549 breast 75.1% | MDA-MB-435 melanoma 78.5% | SW-620 colon 59.2% | MCF7 breast 52.4% | HCT-116 colon 49.6% | KM12 colon 71.6%

COc1ccc(-c2c(-c3cc(OC)c4c(c3)OCO4)noc2N)cc1
active: MDA-MB-435 melanoma -38.9% | HCT-116 colon 6.02% | KM12 colon 3.59%
inactive: T-47D breast 37.3% | BT-549 breast 20.7% | SW-620 colon 21% | MCF7 breast 14.2% | HCC-2998 colon 15.8%

COc1cc(C2NN=C3c4ccccc4CCC32)cc(OC)c1OC (stereo unspecified)
inactive: T-47D breast 39.3% | BT-549 breast 103% | MDA-MB-435 melanoma 96.9% | SW-620 colon 93.9% | MCF7 breast 42.7% | HCT-116 colon 74.8% | HCC-2998 colon 110% | KM12 colon 80.4%

CN1C(=O)N(C)C2C1NN=c1s/c(=C\C=C\c3ccccc3)c(=O)n12 (stereo unspecified)
inactive: T-47D breast 53.1% | BT-549 breast 55.2% | SW-620 colon 40% | HCT-116 colon 31.8% | HCC-2998 colon 63.1% | KM12 colon 23.2%
active: MDA-MB-435 melanoma 4.66% | MCF7 breast -94.6%

COc1ccc(-c2ccc(-c3ccc(-c4ccc(C(=N)N)cc4)s3)s2)cc1OC
active: SW-620 colon -40.8% | MCF7 breast -19.8% | HCC-2998 colon -68.6% | KM12 colon -42.5%
inactive: T-47D breast 28.5% | BT-549 breast 98.3% | MDA-MB-435 melanoma 88.2% | HCT-116 colon 27.5%

CN(C[C@H]1Cc2c(cccc2N2CCN(Cc3ccccn3)CC2)CN1)[C@H]1CCCc2cccnc21
inactive: T-47D breast 44.6% | BT-549 breast 81.9% | MDA-MB-435 melanoma 69.6% | SW-620 colon 51.3% | MCF7 breast 44.1% | HCT-116 colon 30.8% | HCC-2998 colon 94% | KM12 colon 51.7%

Cc1nc2c3c(ncn2n1)Oc1c(c(=O)[nH]c2ccccc12)C3c1ccc(Cl)cc1 (stereo unspecified)
inactive: T-47D breast 86% | MDA-MB-435 melanoma 102% | SW-620 colon 95.4% | MCF7 breast 91.6% | HCT-116 colon 88.8% | HCC-2998 colon 102% | KM12 colon 99.2%
active: BT-549 breast -52.7%

COc1ccc(C2C=C(c3ccc(OC)c(OC)c3)N=C3SC=C(C)N32)c(Br)c1 (stereo unspecified)
inactive: T-47D breast 98.3% | BT-549 breast 99% | MDA-MB-435 melanoma 110% | SW-620 colon 109% | MCF7 breast 94.5% | HCT-116 colon 105% | HCC-2998 colon 110% | KM12 colon 107%

C=C[C@@H]1C[C@H](O)Cc2ccccc2N1
inactive: T-47D breast 118% | BT-549 breast 113% | MDA-MB-435 melanoma 107% | SW-620 colon 105% | MCF7 breast 105% | HCT-116 colon 113% | HCC-2998 colon 99.6% | KM12 colon 109%

OC(c1cc2cc(Br)ccc2c2cc(Br)ccc12)C1CCCCN1 (stereo unspecified)
active: T-47D breast -75.3% | MDA-MB-435 melanoma -78% | SW-620 colon -75% | MCF7 breast -88.2% | HCT-116 colon -72.7% | HCC-2998 colon -81.5% | KM12 colon -91.7%
inactive: BT-549 breast 69%

COc1cc(-c2nn(-c3cccc(NC(=O)Nc4cc(C(F)(F)F)cc(C(F)(F)F)c4)c3)cc2-c2ccncc2)ccc1Cl
active: T-47D breast 4.45% | BT-549 breast -8.96% | MDA-MB-435 melanoma -58.3% | SW-620 colon -2.89% | MCF7 breast 1.74% | HCT-116 colon -43.6% | HCC-2998 colon -10.8% | KM12 colon -14.8%

Fc1ccc(-c2nc(-c3nc4ncccc4[nH]3)cc3c2[nH]c2ccccc23)cc1F
inactive: T-47D breast 51.7% | BT-549 breast 84% | MDA-MB-435 melanoma 66.1% | SW-620 colon 102% | MCF7 breast 38.7% | HCT-116 colon 30.3% | HCC-2998 colon 100% | KM12 colon 71.9%

COc1ccc(CCNC2=CC(=O)CCC2)cc1OC
inactive: T-47D breast 100% | BT-549 breast 103% | MDA-MB-435 melanoma 110% | SW-620 colon 101% | MCF7 breast 105% | HCT-116 colon 106% | HCC-2998 colon 106% | KM12 colon 99%

CCN(CC)CCOc1ccc(Cl)c(C)c1
inactive: T-47D breast 104% | BT-549 breast 112% | MDA-MB-435 melanoma 106% | SW-620 colon 106% | MCF7 breast 96.2% | HCT-116 colon 98.5% | HCC-2998 colon 90.6% | KM12 colon 105%

O=c1cc/c(=N\Nc2ccccc2)c(=O)/c1=N/Nc1ccccc1
inactive: T-47D breast 92.8% | BT-549 breast 102% | MDA-MB-435 melanoma 126% | SW-620 colon 98.6% | MCF7 breast 78.4% | HCT-116 colon 90.1% | HCC-2998 colon 99% | KM12 colon 94.1%

CCCCCCCC[C@@H](O)CC(=O)N[C@@H](CC(N)=O)C(=O)N[C@@H](CCC(N)=O)C(=O)N[C@@H](CC(=O)c1cc(C)cc(O)c1C(=O)c1c(O)cccc1O)CC(C)C
active: T-47D breast -3.58% | BT-549 breast -1.45% | MDA-MB-435 melanoma -39.6% | HCT-116 colon -9.35% | HCC-2998 colon -72.6% | KM12 colon 1.64%
inactive: SW-620 colon 18.3% | MCF7 breast 29.9%

NC(=N\N=C/c1ccc(O)cc1)/C(N)=N\N=C/c1ccc(O)cc1
inactive: T-47D breast 49.6% | BT-549 breast 52.5% | MDA-MB-435 melanoma 44.7% | SW-620 colon 40.8% | MCF7 breast 66.4% | HCT-116 colon 62.2% | HCC-2998 colon 51% | KM12 colon 23.6%

N/C(=N\S(=O)(=O)c1ccccc1)Nc1nc2ccccc2s1
inactive: T-47D breast 75.9% | BT-549 breast 95.5% | MDA-MB-435 melanoma 101% | SW-620 colon 99.6% | MCF7 breast 90.6% | HCT-116 colon 97.5% | HCC-2998 colon 107% | KM12 colon 93%

O=C(/C=C/c1ccccc1)c1cccc(O)c1
active: HCT-116 colon -71.6% | KM12 colon -29.4%
inactive: T-47D breast 97.9% | BT-549 breast 80.4% | MDA-MB-435 melanoma 57.1% | SW-620 colon 65.4% | MCF7 breast 14.9% | HCC-2998 colon 102%

CN1CCN(CCCOc2ccc3nc(Nc4ccc(Cl)c(C(F)(F)F)c4)ccc3c2)CC1
inactive: T-47D breast 76.7% | BT-549 breast 102% | MDA-MB-435 melanoma 59.6% | MCF7 breast 27.1% | HCT-116 colon 26.3% | KM12 colon 28.8%
active: SW-620 colon 0.0049% | HCC-2998 colon 6.68%

C=C[C@@H]1C[C@@H]2Cc3ccccc3N1O2
inactive: T-47D breast 110% | BT-549 breast 114% | MDA-MB-435 melanoma 100% | SW-620 colon 102% | MCF7 breast 111% | HCT-116 colon 101% | HCC-2998 colon 114% | KM12 colon 110%
